Source: the OligoGym collection

Legend:
Experiment in all cases: pooled miR-30 sensor sort-seq; sequence = guide strand
Details in all cases: shRNA
[1] = target: CTSB
[2] = target: CTSH
[3] = target: CTNNBL1
[4] = target: CXCL1
[5] = target: CUZD1
[6] = target: CWF19L2
[7] = target: CYLC1
[8] = target: CYP20A1
[9] = target: CYP2E1
Further: reference of the scale not given here.

For TTGTCCAGAAGTTCCAAGCTTC, the sensor-assay potency score (higher = more potent) [1] was -0.113.
Sequence TCTCTGATCTCTTTGATGGTGG has a sensor-assay potency score (higher = more potent) [1] of -0.142.
TCGTCATAGATTGTGATGTTGG was tested, and the sensor-assay potency score (higher = more potent) [2] was -0.963.
Sequence TTCAGTGCCATTTTAAATGTGT has a sensor-assay potency score (higher = more potent) [2] of 0.219.
With TTAGACATCCATGACTTGAAGT the sensor-assay potency score (higher = more potent) [2] was -0.899.
With TGCTTAGACATCCATGACTTGA the sensor-assay potency score (higher = more potent) [2] was -1.27.
Work on TTCTCGCTATTGGAGACGCTGT yielded a sensor-assay potency score (higher = more potent) [1] of -1.66.
Sequence TGAACTTCTCTGGATTGTCTGG has a sensor-assay potency score (higher = more potent) [3] of -0.725.
TACTGTAGGTCTTACGGTGCTT gave a sensor-assay potency score (higher = more potent) [2] of -0.0767.
With TTAAACACGGATAACTGCTGAA the sensor-assay potency score (higher = more potent) [3] was -0.397.
TTCCTCGTCATAGATTGTGATG was tested, and the sensor-assay potency score (higher = more potent) [2] was -1.43.
Sequence ATAGTTGACCAGCTCATCCGAC has a sensor-assay potency score (higher = more potent) [1] of -0.423.
TGTTGGTACACTCCTGACTTGT gave a sensor-assay potency score (higher = more potent) [1] of -1.2.
Work on TAAACATAACTCTCTGGGGTGG yielded a sensor-assay potency score (higher = more potent) [1] of -0.755.
With TAGTTGACCAGCTCATCCGACA the sensor-assay potency score (higher = more potent) [1] was -0.966.
TTTTTGTAGATCTCGGCCATGA gave a sensor-assay potency score (higher = more potent) [1] of -0.154.
With AAGCACATCGATTCCATCCAGC the sensor-assay potency score (higher = more potent) [3] was -0.642.
TTTGGTGGCTGAGCAATTCTGA was tested, and the sensor-assay potency score (higher = more potent) [2] was -0.218.
TGATTTTCTTAACTATGGGGGA showed a sensor-assay potency score (higher = more potent) [4] of -0.639.
TTTAGTTGCAAGTTATTCCCAT showed a sensor-assay potency score (higher = more potent) [5] of 0.389.
In the case of TTTGCTTATAATAACTCTCATC, the sensor-assay potency score (higher = more potent) [5] is reported as -0.82.
With TTTTATGGCAGGAAGTACTGGA the sensor-assay potency score (higher = more potent) [2] was 0.401.
With TGTTGTAGCATATCTATCCCTT the sensor-assay potency score (higher = more potent) [6] was -0.316.
With TAACTATGGGGGATGCAGGATT the sensor-assay potency score (higher = more potent) [4] was -1.31.
TTAGATTCTCTTCTACACGTTT showed a sensor-assay potency score (higher = more potent) [6] of -0.587.
TTGAAGTTTAGTTTTATCTTGT gave a sensor-assay potency score (higher = more potent) [5] of 0.539.
Work on TTGATTAGGTCGTAGGTTGGAG yielded a sensor-assay potency score (higher = more potent) [5] of 0.0207.
For TTGTTTCTCAGCTTGTTCCTTC, the sensor-assay potency score (higher = more potent) [6] was 0.329.
With TTGTTGTACAGGATATACTCGA the sensor-assay potency score (higher = more potent) [2] was 0.136.
TTGTATTACATCATCTTCTGTT gave a sensor-assay potency score (higher = more potent) [5] of 0.486.
Sequence TACATCCTTGACAAAGCCGATG has a sensor-assay potency score (higher = more potent) [2] of -1.28.
In the case of TTGCAGTATCTGTTGTAGCATA, the sensor-assay potency score (higher = more potent) [6] is reported as -0.923.
For TGTGATGTTGGCTACATCCTTG, the sensor-assay potency score (higher = more potent) [2] was -0.0306.
For TTTCTTGACAATTTTGTGCTTT, the sensor-assay potency score (higher = more potent) [6] was 0.803.
In the case of TTAGCCAGCTTAATCCACCATC, the sensor-assay potency score (higher = more potent) [6] is reported as 0.0576.
AAGGACAGCATCTTTCCGGTTG showed a sensor-assay potency score (higher = more potent) [2] of 0.018.
Work on TTAGTAATCGATGACACACTAC yielded a sensor-assay potency score (higher = more potent) [6] of -0.494.
In the case of TTATCTGGAGTTTTATGGCAGG, the sensor-assay potency score (higher = more potent) [2] is reported as -0.729.
In the case of TAATCTTTCTTCACTGTTCTTG, the sensor-assay potency score (higher = more potent) [6] is reported as 0.0595.
Work on TATATGAAGAAATGTCTCGTTT yielded a sensor-assay potency score (higher = more potent) [5] of -0.417.
ATGATTTTCTTAACTATGGGGG was tested, and the sensor-assay potency score (higher = more potent) [4] was -0.365.
Sequence TAAATTAACTGAACAATTCGGA has a sensor-assay potency score (higher = more potent) [6] of 0.661.
For TTACACTGCAGATACACAGAGC, the sensor-assay potency score (higher = more potent) [5] was -0.444.
For TTTACTAAGTCTGATTCTCTAC, the sensor-assay potency score (higher = more potent) [6] was -0.315.
In the case of TTCTGATTGTACCACATCCATT, the sensor-assay potency score (higher = more potent) [5] is reported as -1.82.
Sequence TTTGACTTTGTATTACATCATC has a sensor-assay potency score (higher = more potent) [5] of -1.5.
Sequence TATCTTGTAATCTTTCTCCACT has a sensor-assay potency score (higher = more potent) [5] of -0.514.
TTATCTTCCTCCAGTTGCTGGC gave a sensor-assay potency score (higher = more potent) [2] of -0.0224.
In the case of TCTATACATCATGAAGTCCTGA, the sensor-assay potency score (higher = more potent) [2] is reported as 0.44.
Work on TTAACTATGGGGGATGCAGGAT yielded a sensor-assay potency score (higher = more potent) [4] of -1.04.
TTTATCTGGAGTTTTATGGCAG was tested, and the sensor-assay potency score (higher = more potent) [2] was -0.245.
TTCTACTTTGTTTCTCAGCTTG gave a sensor-assay potency score (higher = more potent) [6] of 0.279.
With TTCAGCAAAGCTCATGTCTGAA the sensor-assay potency score (higher = more potent) [2] was -0.714.
In the case of TTTGTATTACATCATCTTCTGT, the sensor-assay potency score (higher = more potent) [5] is reported as -0.716.
For TTCGATGATTTTCTTAACTATG, the sensor-assay potency score (higher = more potent) [4] was -1.26.
For AAATACAGGAACATAGTCGTTT, the sensor-assay potency score (higher = more potent) [5] was 0.0357.
Work on TAATCCACCATCTTCTACCACT yielded a sensor-assay potency score (higher = more potent) [6] of -1.06.
Sequence TTTTTCTTAACTTTCTTTGAAT has a sensor-assay potency score (higher = more potent) [7] of -0.75.
In the case of TTGAATGTAGTCTTTTTGGATG, the sensor-assay potency score (higher = more potent) [7] is reported as -0.77.
TTGATGGAGGAACTCTACCTGT was tested, and the sensor-assay potency score (higher = more potent) [7] was -0.867.
TTGTTGCATATGAACCTCCTTT showed a sensor-assay potency score (higher = more potent) [7] of -0.831.
TAAATCGGTCAATTTTTCCTTC showed a sensor-assay potency score (higher = more potent) [8] of 0.481.
With TTAAACAAATACATCAGCCTTA the sensor-assay potency score (higher = more potent) [9] was 0.593.
For TTGATGGTGCTCCTTCACCCTT, the sensor-assay potency score (higher = more potent) [9] was -1.19.
TTTTTTATGACTTTTCTGTGGC showed a sensor-assay potency score (higher = more potent) [9] of 0.343.
TTATTCTGTGAGTAATTCCTTA was tested, and the sensor-assay potency score (higher = more potent) [7] was -0.37.
With TTTGCAGTTATTATGCAACTGG the sensor-assay potency score (higher = more potent) [8] was -0.736.
Work on TAATTTTTTCTTATCCTTCTTT yielded a sensor-assay potency score (higher = more potent) [7] of 0.0107.
Sequence TTGTCATGTCTAGTAACTGTTA has a sensor-assay potency score (higher = more potent) [7] of -0.717.
With TTTAGTTTTCTCTTCTACTATT the sensor-assay potency score (higher = more potent) [7] was -1.07.
TTTATCTAATAATTCTTCTGAA showed a sensor-assay potency score (higher = more potent) [8] of -0.378.
For TTGGATGACATTCTGAATCCTC, the sensor-assay potency score (higher = more potent) [7] was 0.399.
Work on TAAACTTTTCTGGATCAGGAAA yielded a sensor-assay potency score (higher = more potent) [9] of -1.37.
TTGCATCCTTTGCATCTCCTGA was tested, and the sensor-assay potency score (higher = more potent) [7] was -0.744.
For TTATCTAATAATTCTTCTGAAA, the sensor-assay potency score (higher = more potent) [8] was -1.37.
With TACACTAAGAAGTACTGTGGTC the sensor-assay potency score (higher = more potent) [8] was -0.206.
With TAGTCACTGTACTTGAACTTTC the sensor-assay potency score (higher = more potent) [9] was -0.787.
With TTCTCTTCTACTATTTGCTTGG the sensor-assay potency score (higher = more potent) [7] was -0.0318.
ATGCTGACAATATCTGAGCTGC was tested, and the sensor-assay potency score (higher = more potent) [8] was -0.739.
With TATTATCTGTCTTTGAATCTTT the sensor-assay potency score (higher = more potent) [7] was 0.0737.
Work on TATGGGATCATTACTAGTCTTT yielded a sensor-assay potency score (higher = more potent) [7] of -0.233.
Work on TTCATCTTTCTGACTCTCCTTT yielded a sensor-assay potency score (higher = more potent) [7] of 0.625.
ATACTTTGTTTCAATAACCTGT gave a sensor-assay potency score (higher = more potent) [8] of -0.318.
TTTCTTGGAATCTTTCTTCAAA showed a sensor-assay potency score (higher = more potent) [7] of -0.0994.
